# Source: PubChem BioAssay
# IMPase inh – cell-permeable inhibitors of inositol monophosphatase (IMPase); P97697; CHO-M1 cells, IP1 accumulation, HTRF TR-FRET ratio; inhibition (IP1 accumulation), % at 46.1 µM; 120,000 tested, under 10 active; active means well fitted curve in the direction sought with a large enough effect in the signal ratio, not every such curve was filed as active; inconclusive means small, poorly fitted or top-dose-only effect, or a change in a side signal; inactive means no such curve, though single readings can be large or run the other way; the % refers to the signal ratio;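 further: cells stimulated with carbachol in lithium chloride buffer; plate controls were DMSO basal wells for no effect and reference inhibitor wells for full effect; higher means more IMPase inhibition seen as more IP1 and lower FRET ratio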
# Target sequence (P97697 whole entry, looked up): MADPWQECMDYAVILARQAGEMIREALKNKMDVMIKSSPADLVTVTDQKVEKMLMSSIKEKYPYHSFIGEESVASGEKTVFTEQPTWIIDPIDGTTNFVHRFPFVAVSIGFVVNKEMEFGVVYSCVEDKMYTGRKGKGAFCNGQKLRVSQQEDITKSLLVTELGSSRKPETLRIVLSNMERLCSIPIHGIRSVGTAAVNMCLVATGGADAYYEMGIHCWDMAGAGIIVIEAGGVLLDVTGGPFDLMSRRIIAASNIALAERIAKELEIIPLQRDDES
#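 In this qHTS, compounds (final up to 46 uM) act on CHO-M1 cells that are then activated through the M1 receptor with carbachol, in pH 7.4 buffer containing 50 mM LiCl, for 30 min. IP1 accumulation is quantified by the IP-One immunoassay.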
# NPSR antag – blocks cAMP signaling of the human neuropeptide S receptor; Q6W5P4; CHO-NPSR cells, cAMP TR-FRET, antagonist mode; Potency, µM (highest dose often 38.3 µM), without a hit: at the top dose activity change, negative = inhibition, actives largely listed as inhibitors; 1% of 220,000 active; AID 1461; further: potency means the concentration at half of the fitted maximal effect; nearly all actives have a fitted effect of over 50% in size
# ALDH1A1 inh – ALDH1A1 (human) enzyme inhibition. P00352. Purified ALDH1A1, NADH fluorescence, propionaldehyde substrate. AID 1030. Potency, µM (highest dose often 75.3 µM), for the others: top-dose activity, negative = inhibition, actives largely listed as inhibitors. 7.3% of 220,000 active; active means well fitted inhibition curve with a large enough effect, not every such curve was filed as active; inconclusive means small, poorly fitted or top-dose-only effect, or another doubt; inactive means no such curve, though single readings can be large or run the other way;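 further: potency means the concentration at half of the fitted maximal effect; plate controls were no enzyme wells and a reference inhibitor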
# Target sequence (P00352 whole entry, looked up): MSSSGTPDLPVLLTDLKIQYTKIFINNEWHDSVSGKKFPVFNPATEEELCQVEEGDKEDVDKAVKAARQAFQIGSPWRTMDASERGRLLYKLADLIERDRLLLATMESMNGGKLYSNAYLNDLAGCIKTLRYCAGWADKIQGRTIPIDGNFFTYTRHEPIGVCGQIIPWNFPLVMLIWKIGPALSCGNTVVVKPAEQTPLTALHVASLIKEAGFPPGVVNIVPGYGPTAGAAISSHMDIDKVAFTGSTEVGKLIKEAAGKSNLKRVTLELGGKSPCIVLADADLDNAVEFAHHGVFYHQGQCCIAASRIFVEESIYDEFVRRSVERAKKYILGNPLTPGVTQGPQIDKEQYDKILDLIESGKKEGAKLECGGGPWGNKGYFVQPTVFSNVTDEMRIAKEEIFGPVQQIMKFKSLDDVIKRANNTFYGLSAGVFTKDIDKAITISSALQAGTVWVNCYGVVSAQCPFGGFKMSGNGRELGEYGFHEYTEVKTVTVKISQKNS
# PNC assembly inh – blocks assembly of the perinucleolar compartment; PC3M PTB-GFP, PNC prevalence imaging, 16 h; stronger effect = lower value; activity change (PNC), negative = inhibition, % at 10 µM; 3.1% of 140,000 active;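 active means readout at or below -70, meaning at least 70% loss of cells showing the perinucleolar compartment, a nuclear body marking cancer cells; inconclusive means readout between -30 and a set limit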;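 further: plate controls were DMSO wells for no effect and camptothecin positive control wells for full effect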
#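 Read-out is percentage of cells bearing a perinucleolar compartment, from automated 20x imaging of fixed, Hoechst-stained PC3M PTB-GFP cells. Cells were seeded 4 h, then exposed 16 h to compound (23 nl of library stock) in duplicate plates.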
# HPGD inh – HPGD (human) dehydrogenase inhibition | P15428 | AID 894 | 4.3% of 150,000 active | purified HPGD, NADH fluorescence kinetic, PGE2 substrate | Potency, µM, for the others: top-dose activity change, negative = inhibition, usual class: inhibitors; active means well fitted inhibition curve with a large enough effect, not every such curve was filed as active; inconclusive means small, poorly fitted or top-dose-only effect, or another doubt; inactive means no such curve, though single readings can be large or run the other way; further: potency means the concentration at half of the fitted maximal effect
#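 20 nM HPGD preincubated 15 min at room temperature with compound in 50 mM Tris-HCl pH 8, 0.01% Tween 20. Started with 1 mM NAD+ and 30 uM prostaglandin E2; NADH fluorescence (360/450 nm) read 5 times over 30-s intervals, last minus first.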
# IMPase Li inh – cell-permeable IMPase inhibitors with lithium potentiation. CHO-M1 cells, IP1 TR-FRET (IP-One), carbachol + lithium. Potency, µM (titrated, usually from 59.4 µM), inactives show top-dose activity, negative = IMPase inhibition, actives largely listed as inhibitors. 0.35% of 210,000 active;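 further: IP1 builds up when IMPase is blocked and the TR-FRET signal falls; potency means the concentration at half of the fitted maximal effect; plate controls were basal vehicle for no effect and high inhibitor control for full effect; nearly all actives have a fitted effect of over 50% in size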
#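 CHO cells stably expressing M1 receptor (2000/well, cultured 16–30 h) treated 30 min at 37C with compound plus low lithium. Cytosolic IP1 by TR-FRET (665/620 ratio and 620 channel) after 10 min lysis; AC50 by Hill fit.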
# The depositor's hits bear a star; ? = inconclusive; / = no result shown; [ ] = remark or other dose. Most compounds without a hit are left out; they make up all but 11% or so of the library. Unless noted, the call rests on the fitted dose curve; in most records, active means well fitted curve in the direction sought with a large enough effect; inconclusive means small, poorly fitted or top-dose-only effect, or another doubt; inactive means no such curve, though single readings can be large; an effect the other way counts as inactive or inconclusive. Unless noted, on the % scale 0 is the no-effect control and ±100 the full control effect.
SMILES,IMPase inh,NPSR antag,ALDH1A1 inh,PNC assembly inh,HPGD inh,IMPase Li inh
CNC(=S)N/N=C/c1cn(CCOc2cccc(OC)c2)c2ccccc12,/,16.3%,?,16.1,15.8µM*,13.2%
Cc1ccc(C)c(N2CCN(C(=O)C3CCCN(S(=O)(=O)c4cccc5nonc45)C3)CC2)c1 (centres undefined),3.2,/,/,/,/,/
Cc1ccc2nc3cc([N+](=O)[O-])cc([N+](=O)[O-])c3cc2c1,/,7.94µM*,7.3%,/,/,8.5%
Cc1ccc(NC(=S)NCc2cccn2C)cc1,-3.3,-3.4%[46.1 µM],-13.1%,?,-28.4%,19.9%[38.3 µM]
CC(=O)NC(=S)Nc1sc2c(c1C(N)=O)CCC(C)C2 (centres undefined),/,2.9%,8.91µM*,/,/,-0.2%
COc1cc([N+](=O)[O-])cc(/C=N/NC(=O)CC#N)c1O,/,-6.2%,14.1µM*,/,/,-6.4%
Cc1cc(C)nc(SCC(=O)Nc2ccc(S(=O)(=O)NC(C)(C)C)cc2)n1,5.3,-1.8%[46.1 µM],-16.1%,-16.5,-16.3%,40.8%[38.3 µM]
CCc1ccc(N(C(=O)Cc2cccs2)C(C(=O)NC2CCCCC2)c2cn(C)nc2C)cc1 (centres undefined),2.3,?,2.9%,36.0,-13.2%,-2.6%[38.3 µM]
N/C(=N\OC(=O)c1ccc(Cl)cc1)c1cccnc1,?,-2.7%[46.1 µM],-0.1%,4.9,-3.0%,20.9%[38.3 µM]
C=CCN1C(c2ccc(Br)cc2)=CS/C1=C(/C#N)c1nnc(N2CCOCC2)n1-c1ccccc1,/,-34.1%,3.16µM*,-10.8,5.5%,2.3%
Oc1ccccc1/C=N/Nc1nccnc1Cl,-0.7,4.6%[46.1 µM],3.2%,-87.7*,-4.0%,37.2%[38.3 µM]
COc1ccc(Oc2ccccc2C=O)cc1,2.4,-1.6%[46.1 µM],?,57.2,-18.2%,-10.0%[38.3 µM]
COc1ccccc1N/C(N)=N/c1nc(CSc2ccc(C)cc2)cc(=O)[nH]1,-10.0,-11.3%[46.1 µM],-5.6%,15.0,-9.2%,15.9%[38.3 µM]
Cc1ccc(S(=O)(=O)N2CCCOC2CNC(=O)C(=O)NCc2cccnc2)cc1 (centres undefined),/,15.8%,-15.4%,102.5,-1.6%,3.0%
CC1CCN(CC(=O)N2c3ccccc3CC2C)CC1 (centres undefined),/,10.9%,?,/,/,9.2%
COc1cccc(OCCn2cc(C(=O)c3ccco3)c3ccccc32)c1,9.4,?,22.4µM*,32.6,?,18.0%[38.3 µM]
CCN(CC)C(=O)CSc1nc(O)cc(=O)n1CC,2.5,-8.2%[46.1 µM],4.1%,-10.3,-13.3%,0.6%[38.3 µM]
COC(=O)C1(C)NC(c2ccco2)C2C(=O)N(c3ccc(C)cc3)C(=O)C21 (centres undefined),4.4,-9.0%[46.1 µM],-0.2%,20.1,-4.3%,20.8%[38.3 µM]
Cc1ccc(-c2csc(=S)n2CC(=O)OCC(=O)NC(C)C(C)C)cc1 (centres undefined),11.9,-18.6%[46.1 µM],1.58µM*,-4.8,-14.6%,-6.5%[38.3 µM]
COc1ccc(C(=O)NC(=S)NCCc2ccccc2)cc1,/,-25.8%,14.1µM*,/,/,14.7%
CN1CC(c2ccccn2)C2(SC(=S)N(Cc3ccccc3)C2=O)C12C(=O)Nc1ccccc12 (centres undefined),1.2,-29.6%[46.1 µM],25.1µM*,15.7,-3.4%,-8.2%[38.3 µM]
CCCc1[nH]nc2c1C(c1cccc(OC(=O)c3ccco3)c1)C(C#N)=C(N)O2 (centres undefined),-10.4,-18.3%[46.1 µM],8.91µM*,9.9,-29.3%,9.8%
Cc1ccc(-c2nc3ccccc3c(=O)n2NC(=O)c2cccs2)cc1,/,10.3%,?,-10.8,-13.0%,-0.7%
COc1ccc(-n2c(N)c(C(=O)NCC3CCCO3)sc2=S)cc1 (centres undefined),-3.8,-11.3%[46.1 µM],?,47.9,15.8µM*,28.5%[38.3 µM]
CN(Cc1nc(-c2ccc(C(F)(F)F)cc2)no1)C1CCOCC1,/,4.9%,2.0%,/,/,1.9%
SMILES,IMPase inh,NPSR antag,ALDH1A1 inh,PNC assembly inh,HPGD inh,IMPase Li inh
CCc1ccccc1NC(=O)CN(C)Cc1nc(N)nc(Nc2ccccc2C)n1,-2.2,-19.6%[46.1 µM],?,?,-4.8%,-5.4%[38.3 µM]
CCNC(=O)/C(=C/c1ccco1)NC(=O)/C=C/c1ccccc1,-4.8,-12.3%[46.1 µM],?,-16.8,17.8µM*,21.3%[38.3 µM]
COc1ccc(C(=O)OCc2c(C)noc2C)cc1,/,2.1%,?,/,/,5.5%
COC(=O)CNC(=O)C1(CC(C)C)C=CCN1C(=O)c1ccccc1 (centres undefined),/,/,-0.1%,/,-1.4%,-8.4%
O=C(O)c1cnc(-c2ccccc2)nc1Sc1cccc(Cl)c1,1.0[1.84 µM],-0.8%[46.1 µM],-3.4%,?,22.4µM*,15.5%[38.3 µM]
O=C(c1cccc(Br)c1)N1CCN(C(=O)c2cccc(Br)c2)CC1,-0.1,-22.6%[46.1 µM],15.8µM*,175.7,-3.5%,10.9%
Cc1ccc(S(=O)(=O)Nc2cc(S(=O)(=O)N3CCCCC3)ccc2N2CCOCC2)cc1,/,9.2%,12.6µM*,/,/,2.9%
CC1CCCCN1C(=O)Cc1ccc(Cl)cc1 (centres undefined),23.2,-1.2%[46.1 µM],2.9%,9.8,11.2µM*,22.8%[38.3 µM]
CCC(C)c1c(O)nc(SCC(=O)N2CCOCC2)[nH]c1=O (centres undefined),11.6,-13.3%[46.1 µM],-1.4%,?,-5.1%,-19.3%[38.3 µM]
O=C(C1=C(O)/C(=C/c2ccc(O)cc2)CCC1)C(F)(F)F,7.0,-7.6%[46.1 µM],0.0794µM*,12.6,-22.1%,36.4%
CCOC(=O)C1=C(C)NC(=O)CC1c1cc2c(cc1Br)OCO2 (centres undefined),-0.6,-17.1%[46.1 µM],-3.2%,25.6,-3.0%,2.4%[38.3 µM]
CCOC(=O)c1ccc(NC(=O)CSc2nnc(C3CC3)n2C)cc1,-0.2,-19.7%[46.1 µM],-13.7%,-10.6,-13.4%,1.9%
O=C(NCc1cccs1)C(=O)NCC1OCCCN1S(=O)(=O)c1ccccc1 (centres undefined),/,13.8%,-0.8%,-90.5*,-4.3%,-12.6%
CCCN1C(=O)/C(=N\OCC(=O)NCC(F)(F)F)c2ccccc21,-1.6,0.9%[46.1 µM],1.26µM*,45.4,-16.9%,7.0%
CC/C(C)=N\N=C\c1c(O)n(CC)c2cc(C3=NNC(=O)CC3)ccc12,/,-4.6%[46.1 µM],?,-11.4,31.6µM*,11.2%
O=C(NC(=S)Nc1cc([N+](=O)[O-])ccc1Cl)c1ccccc1,3.3,-4.0%[46.1 µM],8.91µM*,16.6,?,29.2%[38.3 µM]
COc1ccc(NC(=S)N(CCCN2CCOCC2)Cc2cn(C)c3ccccc23)cc1,3.6,8.0%,0.562µM*,?,-14.6%,0.0%
O=C1CC(NCC2CCCO2)C(=O)N1c1ccc(Cl)cc1 (centres undefined),/,-1.2%,?,/,/,4.7%
Cc1cc(C)cc(N=Cc2[nH]c3ccc(Br)c(Cl)c3c2O)c1,2.9,?,7.94µM*,-28.4,?,12.6%
COCCN(CCOC)C(=O)c1cc2c(=O)n3ccccc3nc2s1,?,?,?,-17.9,?,?
CC(=O)CCc1oc2ccc(C)cc2c1-c1ccccc1,/,-13.6%,/,/,/,/
Cc1[nH]n(-c2ccc(F)cc2)c(=O)c1/C=N/c1sc2c(c1C#N)CCCC2,-0.3,3.6%[46.1 µM],?,56.7,-17.2%,5.5%[38.3 µM]
Nc1sc(-c2ccccc2)cc1C(=O)N/N=C/c1ccc(Cl)cc1,/,30.4%,/,/,/,/
CCc1cc2c(Sc3nc4ccccc4s3)ncnc2s1,-4.2,-12.8%[46.1 µM],20µM*,27.3,25.1µM*,-15.5%[38.3 µM]
